The source of these data is PubChem BioAssay (NCATS).

Inconclusive results are not listed. A call without a number means that no potency is given here. The source made the active and inactive calls. Calls come from the whole dose curve; as a rule, active = well fitted inhibition curve with a large enough effect; inconclusive = small, poorly fitted or top-dose-only effect; inactive = flat fitted curve, though single readings scatter.
Potency is the fitted concentration of half-maximal effect.

The nature of the experiment: P-glycoprotein substrates identified in KB-8-5-11 adenocarcinoma cell line, qHTS therapeutic library screen (AID 1346987). Note: nearly all actives have a fitted effect of over 65% in size. The conditions noted are these: KB-8-5-11 (P-gp overexpressing) viability, CellTiter-Glo, 72 h; series mostly up to 44.5 µM. In a few lines:
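KB-8-5-11, a colchicine-selected P-gp-overexpressing KB-3-1 subline, was grown without colchicine for the assay. Cells were seeded at 500 cells/well, dosed in concentration-response and incubated 72 h at 37 degree C, 5% CO2. Viability was read by CellTiter-Glo luminescence.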
In general terms: qHTS replaces the single test concentration by a dilution series.
Regarding `C[C@H](CN(C)C)Oc1nc(Nc2cc3cccc(Cl)c3cn2)cnc1C#N`, the Potency is 2910 nM (active).
To `Cc1sc2c(c1C)C(c1ccc(Cl)cc1)=N[C@H](CC(=O)NCCCCNC(=O)COc1cccc3c1C(=O)N([C@H]1CCC(=O)NC1=O)C3=O)c1nnc(C)n1-2` belongs “inactive”.
`COC(C)(C)CCn1nc(Nc2c(C)cccc2C)c2cnc(Nc3ccc(OCCN4CCCC4)c(F)c3)nc21`: the Potency was 20600 nM (active).
As to `O=C(Cn1c(=O)sc2ccc(Cl)cc21)N1CCN(CCO)CC1`, the Potency result was “inactive”.
The value for `CC(C)(C)CC(=O)OCC(=O)[C@@]12OC(C)(C)O[C@@H]1C[C@H]1[C@@H]3CCC4=CC(=O)C=C[C@]4(C)[C@@]3(F)[C@@H](O)C[C@@]12C` was “inactive”; that for `Cc1c(C(=O)Nc2ccc(N3CCC(N4CCOCC4)CC3)c(C#N)c2)cnn1-c1ccc(Cl)cc1` was 820 nM (active); that for `O=C(c1cc(Cc2n[nH]c(=O)c3ccccc23)ccc1F)N1CCCNCC1` was “inactive”.
